PubChem BioAssay (NCATS)
Results filed as inconclusive are left out. Activity calls are given as the source filed them. Unless noted, the call rests on the fitted dose curve; in most records, active means well fitted curve in the direction sought with a large enough effect; inconclusive means small, poorly fitted or top-dose-only effect, or another doubt; inactive means no such curve, though single readings can be large; an effect the other way counts as inactive or inconclusive.

Key:
[1] = target: Cellular tumor antigen p53 (Homo sapiens) (UniProt P04637); assay: Primary qHTS for small molecule compounds that upregulate eGFP-tagged delta133p53alpha (in N-terminal) cells. (AID 2060322); conditions: NCI-H358 eGFP-delta133p53alpha fluorescence, 24 h; activation: hits give high values;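 further: cells pre-induced with doxycycline then dosed without doxycycline; series mostly up to about 56 µM; 0% = DMSO vehicle and 100% = reference activator; nearly all actives have a fitted effect of over 75% in size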
Sequence of Cellular tumor antigen p53 (Homo sapiens) (P04637 whole entry, looked up): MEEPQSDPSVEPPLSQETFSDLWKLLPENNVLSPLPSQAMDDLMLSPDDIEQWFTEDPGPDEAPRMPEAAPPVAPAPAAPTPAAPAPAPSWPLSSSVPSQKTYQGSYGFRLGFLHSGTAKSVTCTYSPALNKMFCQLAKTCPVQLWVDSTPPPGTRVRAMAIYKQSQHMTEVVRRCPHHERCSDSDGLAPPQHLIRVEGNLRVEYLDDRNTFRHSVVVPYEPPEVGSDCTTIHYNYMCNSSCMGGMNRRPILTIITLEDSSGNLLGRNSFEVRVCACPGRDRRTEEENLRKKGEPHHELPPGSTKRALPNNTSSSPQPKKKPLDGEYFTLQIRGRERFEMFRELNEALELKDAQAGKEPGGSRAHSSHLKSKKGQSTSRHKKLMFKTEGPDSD
Outline: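 NCI-H358 cells pre-induced 24 h with 10 ng/ml doxycycline for eGFP-delta133p53alpha, plated dox-free and exposed 24 h at 37C to titrated compounds. Fixed, Hoechst-stained; gated GFP peak intensity by laser scanning cytometry, normalized to DMSO (0%) and 57.5 uM 5-azacytidine (100%).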

[2] = target: Aldehyde dehydrogenase, mitochondrial (Homo sapiens) (UniProt P05091); assay: qHTS for Inhibitors of the Aldehyde Dehydrogenase Family (ALDH2) Confirmatory screens (AID 2061303; active means well fitted inhibition curve with a large enough effect; title and protocol of this record describe different tests; further: on the % scale 0 is the no-effect control and ±100 the full control effect; nearly all actives have a fitted effect of over 45% in size)
[3] = qHTS for Inhibitors of the Aldehyde Dehydrogenase Family (ALDH1A2, ALDH1A3, ALDH2, ALDH3A1) (AID 2061307); further: nearly all actives have a fitted effect of over 50% in size; on Potency: test system not described further here; potency means the concentration at half of the fitted maximal effect
[4] = target: Aldehyde dehydrogenase, mitochondrial (Homo sapiens) (UniProt P05091); assay: qHTS for Inhibitors of the Aldehyde Dehydrogenase Family (ALDH2) Primary screen (AID 2061308);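 further: plate controls were vehicle for no effect and reference inhibitor for full effect; nearly all actives have a fitted effect of over 55% in size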
[5] = target: Retinaldehyde dehydrogenase 3 (Homo sapiens) (UniProt P47895); assay: qHTS for Inhibitors of the Aldehyde Dehydrogenase Family (ALDH1A3) Confirmatory screens (AID 2061311); further: nearly all actives have a fitted effect of over 60% in size; further: potency means the concentration at half of the fitted maximal effect
[6] = target: Retinal dehydrogenase 2 (Homo sapiens) (UniProt O94788); assay: qHTS for Inhibitors of the Aldehyde Dehydrogenase Family (ALDH1A2) Confirmation screens (AID 2061314); further: on the % scale 0 is the no-effect control and ±100 the full control effect; nearly all actives have a fitted effect of over 65% in size
[7] = target: Retinaldehyde dehydrogenase 3 (Homo sapiens) (UniProt P47895); assay: qHTS for Inhibitors of the Aldehyde Dehydrogenase Family (ALDH1A3) Primary screen (AID 2061315); further: potency means the concentration at half of the fitted maximal effect
[8] = target: Aldehyde dehydrogenase 1A1 (Homo sapiens) (UniProt P00352); assay: qHTS for Inhibitors of the Aldehyde Dehydrogenase Family (ALDH1A1) Confirmatory screens (AID 2061316); further: on the % scale 0 is the no-effect control and ±100 the full control effect; nearly all actives have a fitted effect of over 65% in size
[9] = target: Retinaldehyde dehydrogenase 3 (Homo sapiens) (UniProt P47895); assay: qHTS for Inhibitors of the Aldehyde Dehydrogenase Family (ALDH1A3) Validation screen (AID 2061312); further: on the % scale 0 is the no-effect control and ±100 the full control effect; nearly all actives have a fitted effect of over 45% in size
[10] = BET inhibitor-based combinations targeting novel dependencies in MECOM-rearranged (r) AML: OCI-AML3 cell line (AID 2202232); conditions: Potency: OCI-AML3 viability; further: potency means the concentration at half of the fitted maximal effect; nearly all actives have a fitted effect of over 35% in size
Outline: (§1)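 Viability of cells (500 per well) is scored by luminescent CellTiter-Glo at 48 hr post-dosing. Eleven-point titrations are normalized to DMSO and empty controls and reduced to AUC values.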

[11] = BET inhibitor-based combinations targeting novel dependencies in MECOM-rearranged (r) AML: MV-4-11 cell line (AID 2202233); further: potency means the concentration at half of the fitted maximal effect; nearly all actives have a fitted effect of over 45% in size
Outline: (§2)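 Using pin-tool transfer, drugs were added in 11 doses to cells (500/well), incubated 48 hr, and assessed with CellTiter-Glo. Z-AUC is a mean-centring transformation applied separately to each screened line.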

[12] = BET inhibitor-based combinations targeting novel dependencies in MECOM-rearranged (r) AML: UCSD-AML1 cell line (AID 2202235); further: potency means the concentration at half of the fitted maximal effect; nearly all actives have a fitted effect of over 40% in size
Outline: as §2

[13] = BET inhibitor-based combinations targeting novel dependencies in MECOM-rearranged (r) AML: AML-194 cell line (AID 2202237; further: potency means the concentration at half of the fitted maximal effect; nearly all actives have a fitted effect of over 40% in size)
Outline: as §1

Clc1cccc(COc2cncc(N3CCNCC3)n2)c1
inactive: activation [1] 14.8% | Potency [2] | Potency [3] | Potency [4] | Potency [5] | Potency [6] | Potency [7] | Potency [8]

Cc1cc(Cl)ccc1COc1ccnn1-c1cc(C(=O)O)ccn1
inactive: activation [1] 5.67% | Potency [2] | Potency [3] | Potency [4] | Potency [5] | Potency [6] | Potency [7]

CCC(C)C(N)C(=O)NCCN1CCOCC1 (stereo unspecified)
inactive: activation [1] 23% | Potency [2] | Potency [3] | Potency [4] | Potency [5] | Potency [6] | Potency [7] | Potency [8]

O=C(O)c1n[nH]c2c1C[C@H]1C[C@@H]21
inactive: activation [1] -8.11% | Potency [2] | Potency [3] | Potency [4] | Potency [5] | Potency [6] | Potency [7] | Potency [8]

COc1cc(CC2COC(c3ccc(OC4OC(CO)C(O)C(O)C4O)c(OC)c3)C2CO)ccc1O (stereo unspecified)
inactive: activation [1] -20.6% | Potency [2] | Potency [3] | Potency [4] | Potency [6]
active: Potency [5] 11 µM | Potency [7] 8.91 µM

NC(=O)[C@H]1CCS[C@@H]2C[C@]3(CCCN3C(=O)Cc3ccc(NC(=O)COc4ccc(Cl)cc4Cl)cc3)C(=O)N12
inactive: activation [1] 19% | Potency [2] | Potency [3] | Potency [4] | Potency [5] | Potency [9] | Potency [6] | Potency [7] | Potency [8]
active: Potency [10] 9.34 µM | Potency [11] 7.42 µM | Potency [12] 7.42 µM | Potency [13] 6.61 µM

O=C1C[C@@H](c2ccc(O)cc2)Oc2cc(O)ccc21
inactive: activation [1] 4.3% | Potency [2] | Potency [4] | Potency [6] | Potency [8]
active: Potency [3] 3.02 µM | Potency [5] 12.7 µM

C[S+](CC[C@H](N)C(=O)[O-])C[C@H]1O[C@@H](n2cnc3c(N)ncnc32)[C@H](O)[C@@H]1O (stereo partly specified)
inactive: activation [1] 12.3% | Potency [2] | Potency [3] | Potency [4] | Potency [5] | Potency [6] | Potency [7] | Potency [8]
